These results are taken from the supplement of paper PMC8047044.

Where a name gives a salt, the structure may show the parent alone.

This assay deals with Neuro-2a. Description: neurite formation score, plate-normalized to DMSO control mean 5.04 (score (0-8 scale)); higher = more or longer neurites. The conditions noted are these: 1 µM. The protocol:
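Neuro-2a mouse neuroblastoma cells in PLL-coated 96-well plates were pre-treated for 1 h in DMEM(+) with each kinase inhibitor at 1 µM, then switched to serum-free DMEM(-) with inhibitor to induce neurite outgrowth and fixed about 2-3 h later. Three blinded observers scored neurite formation from 0 (no neurites) to 8 (long neurites on almost all cells).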
Regarding `Nc1nc(N)c2nc(-c3cccc(O)c3)c(-c3cccc(O)c3)nc2n1`, the neurite formation score was determined as 4.24.

With `CN1CCN(CCOc2cc(OC3CCOCC3)c3c(Nc4c(Cl)ccc5c4OCO5)ncnc3c2)CC1` [Saracatinib (AZD0530)], the neurite formation score came to 4.91.

`NC(=O)c1ncn([C@@H]2O[C@H](CO)[C@@H](O)[C@H]2O)c1N` yielded a neurite formation score of 4.57.

Consider `CN1CCC(CNc2ccc3ncc(-c4cccc(OC(F)(F)F)c4)n3n2)CC1` [SGI-1776 free base], for which the neurite formation score was found to be 5.69.

With `CC(C)(C)NS(=O)(=O)c1cncc(-c2cc(F)c3nc(N)nn3c2)c1`, the neurite formation score is 4.36.

On to `CCCCCCCCCCCCCCCCOP(=O)([O-])OCC[N+](C)(C)C` [Miltefosine], for which the neurite formation score came out at 5.63.

For `NC1(Cc2ccc(Cl)cc2)CCN(c2ncnc3[nH]ccc23)CC1`, the neurite formation score stood at 5.63.

In turn, `CC(C)(C)n1nc(-c2ccc(Cl)cc2)c2c(N)ncnc21` yielded a neurite formation score of 4.24.

For `CNC(=O)c1cc(Oc2ccc3nc(N[C@@H]4CCCC[C@H]4O)sc3c2)ccn1`, the neurite formation score is 3.21.

Compound `CN1CCN(S(=O)(=O)c2ccc(-c3cnc(N)c(C(=O)Nc4cccnc4)n3)cc2)CC1` gave a neurite formation score of 2.88.

With `O=C(NCCCNc1nc(Nc2cccc(CN3CCOCC3)c2)ncc1C1CC1)C1CCC1`, the neurite formation score worked out at 5.02.

Consider `COc1cc2c(Nc3ccc(NC(=O)c4ccccc4)cc3)ncnc2cc1OCCCN1CCOCC1`, for which the neurite formation score turned out to be 3.69.

On to `COc1cc(N2CCC(N3CCN(C)CC3)CC2)ccc1Nc1ncc(Cl)c(Nc2ccccc2S(=O)(=O)C(C)C)n1`, for which the neurite formation score is 2.24.

The compound `CCn1c(N)c(C(=O)NC)c(=O)c2ccc(C#CC(C)(O)COC)nc21` (configuration not stated) returned a neurite formation score of 4.54.

The compound `Cc1ccc2c(Nc3ccc(Cl)cc3)nccc2c1Nc1ncccc1-c1ncnc2nc[nH]c12` [B-Raf inhibitor 1] displayed a neurite formation score of 2.47.

Regarding `NC(=O)Nc1cc(-c2cccc(F)c2)sc1C(=O)N[C@H]1CCCNC1`, the neurite formation score is -0.431.

Take `OCCn1cc(-c2cnc3nnn(Cc4ccc5ncccc5c4)c3n2)cn1`: the neurite formation score was 5.02.

Compound `O=C(Nc1ccccc1C(=O)NC1CCCCNC1=O)c1cc2ccccc2s1` (configuration not stated) returned a neurite formation score of 3.54.

`CC(C)n1nc(-c2ccc3oc(N)nc3c2)c2c(N)ncnc21`: the neurite formation score stood at 3.96.

`COc1cc(-c2cc(-c3cccc(O)c3)cnc2N)cc(OC)c1OC`: the neurite formation score stood at 3.88.

In turn, `COc1cc2ncnc(Nc3cccc(Cl)c3F)c2cc1OC(=O)N1CCN(C)C[C@H]1C` had a neurite formation score of 4.54.

For `COc1cc(Nc2nc3ccccc3nc2NS(=O)(=O)c2ccc(NC(=O)c3ccc(C)c(OC)c3)cc2)cc(OC)c1`, the neurite formation score stood at 4.57.

`O=C(CCCCCCC(=O)Nc1ccc(I)cc1)NO` [4-iodo-SAHA] yielded a neurite formation score of 5.21.

With `Cc1ccc(NC(=O)c2ccc(CN3CCN(C)CC3)cc2)cc1Nc1nccc(-c2cccnc2)n1` [Imatinib Mesylate (STI571)], the neurite formation score turned out to be 4.91.

Take `CCOc1cc2ncc(C#N)c(Nc3ccc(F)c(Cl)c3)c2cc1NC(=O)/C=C/CN(C)C` [Pelitinib (EKB-569)]: the neurite formation score amounted to 3.91.

Turning to `Nc1ncnc2n[nH]c(Nc3ccc(F)cc3)c12`, the neurite formation score came to 4.88.

`C=CC(=O)Nc1cccc(Nc2nc(Nc3ccc(N4CCN(C(C)=O)CC4)cc3OC)ncc2C(F)(F)F)c1` had a neurite formation score of 4.24.

On to `Cn1c(=O)c(F)c(Nc2ccc(I)cc2F)c2c(=O)n(C[C@@H](O)CO)cnc21`, for which the neurite formation score is 4.88.

With `COc1cc(N2CCC(N(C)C)CC2)ccc1Nc1ncc(Cl)c(Nc2ccccc2P(C)(C)=O)n1`, the neurite formation score was found to be 4.57.

Compound `CNCc1ccc(-c2cc(-c3nc(-c4ccc(S(=O)(=O)C(C)C)cc4)cnc3N)on2)cc1` had a neurite formation score of 1.29.

Compound `C[C@]1(O)C[C@@H](c2nc(-c3ccc4ccc(-c5ccccc5)nc4c3)c3c(N)nccn32)C1` [Linsitinib] displayed a neurite formation score of 4.9.

Regarding `O=C(NC(NC(=S)Nc1ccc(F)c([N+](=O)[O-])c1)C(Cl)(Cl)Cl)C(c1ccccc1)c1ccccc1` (configuration not stated), the neurite formation score amounted to 3.96.

On to `O=C(Nc1ccc(CN2CCOCC2)cc1)c1ccc(-c2cccc(Cl)c2)o1`, for which the neurite formation score was 4.9.

With `CCNc1nc(Nc2cc(F)c(C(=O)N3CCOCC3)cc2OC)ncc1C(F)(F)F`, the neurite formation score was 3.21.

With `CC(=O)Nc1cccc(-n2c(=O)n(C3CC3)c(=O)c3c(Nc4ccc(I)cc4F)n(C)c(=O)c(C)c32)c1` [Trametinib DMSO solvate], the neurite formation score was 5.02.

For the compound `COc1cc2ncnc(Nc3cccc(Br)c3)c2cc1OC`, the neurite formation score came to 4.14.

For the compound `CCS(=O)(=O)c1cccc(-c2cc(C(=O)NC3CCN(C)CC3)c(C)c3[nH]c4ncc(C)cc4c23)c1`, the neurite formation score came to 2.69.
